Bioassay records (PubChem BioAssay)
Compounds with a hit are over-represented: about 0.51% of the library has one in this group of screens.
E coli growth-1: reduces bacterial viability in AddAB counter-screen. E. coli V3065 growth, OD600 absorbance, 18 h. actives 0.27% (n = 330,000). inhibition, % at 11.9 µM. AID 449728;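 active = inhibition above the campaign's mean inhibition across all tested compounds plus 3 SD, cut at about 9.9% in these data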;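 also: uninfected addAB+ strain grown without phage in ampicillin broth; 0% = DMSO wells and 100% = ciprofloxacin 0.95 µg/ml wells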
Tat export inh: E. coli Tat transport inhibition | inhibition, % at 10 µM | E. coli MC4100 TorA-mCherry Tat export, fluorescence | actives 0.036% (n = 340,000);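 active = mean replicate inhibition at least 50% and at least half of replicates individually reaching 50%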;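 also: exported cargo escapes ClpAP degradation while cytoplasmic cargo is degraded and loses fluorescence; 0% = median of neutral control wells and 100% = median of NaSCN control wells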
AddAB inh: less growth of phage-infected E. coli with AddAB; inhibition, % at 11.9 µM; actives 0.29% (n = 330,000); E. coli expressing H. pylori AddAB, absorbance growth; in the data active = inhibition above about 12%;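 also: 0% = vehicle wells of infected cells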
phage Ecoli inh: E. coli growth loss with phage present | growth absorbance | inhibition, % at 11.9 µM | actives 0.26% (n = 360,000); in the data active = inhibition above about 11%
E coli growth-2: blocks Escherichia coli growth; actives 0.21% (n = 330,000); OD600, 23 h; stronger effect = lower value; OD600 absorbance (test concentration not listed); AID 1053175;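 active = OD600 absorbance below the run mean of sample wells minus 3.6 SD, in any replicate, cut at about 0.56 in these data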
The depositor's hits bear a star.

How did CC(C)(C)OC(=O)CCC(C(=O)NCCCCCCCCCCC(=O)N1CCN(C(=O)OC(C)(C)C)CC1)n1cc(CCCCCNC(=O)OC(C)(C)C)nn1 (centres undefined) do in these assays?
E coli growth-2: 0.749

What do the screens show for `O=C1NCC(c2ccccc2)N(CC2CCCCC2)C1=O` (centres undefined)?
E coli growth-2: 0.661

How did O=C(COc1ccc([N+](=O)[O-])cc1)Nc1cc(S(=O)(=O)N2CCCCC2)ccc1N1CCCCC1 do in these assays?
E coli growth-1: -0.7; Tat export inh: 63.8*; AddAB inh: 0.3; phage Ecoli inh: 4.0; E coli growth-2: 0.721

What do the screens show for `S=C(Nc1ccc(Cl)c(Cl)c1)NC1CCN(Cc2ccccc2)CC1`?
E coli growth-1: 10.8*; Tat export inh: -6.4; AddAB inh: 11.4; phage Ecoli inh: 8.0; E coli growth-2: 0.585

What do the screens show for `Cc1ccsc1C=NNC(=O)c1cccnc1`?
E coli growth-2: 0.672

How did N#CC(C#N)=NNc1ccc([N+](=O)[O-])cc1 do in these assays?
E coli growth-1: 1.0; Tat export inh: 25.5; AddAB inh: 2.8; phage Ecoli inh: 5.7; E coli growth-2: 0.332*

How did CNCC(CC1CCCCC1)NCC(CC(C)C)NCCc1cccc(C(F)(F)F)c1 (centres undefined) do in these assays?
E coli growth-2: 0.0675*

What do the screens show for `CCOC(=O)COc1ccccc1C=C1NC(=O)NC1=O`?
E coli growth-2: 0.674

What do the screens show for `FC(F)(F)c1cccc(Sc2nc(-c3ccccc3)nnc2C(F)(F)F)c1`?
E coli growth-1: 1.4; Tat export inh: -0.5; AddAB inh: 4.1; phage Ecoli inh: 2.5; E coli growth-2: 0.713

Results for C(=C\c1nc2ccccc2[nH]1)/c1ccccc1 ?
E coli growth-1: -1.6; Tat export inh: 4.0; AddAB inh: 0.6; phage Ecoli inh: 2.0; E coli growth-2: 0.531*

How did CN(C)CC(=O)c1c(N)n(Cc2ccccc2)c(=O)n(C)c1=O do in these assays?
E coli growth-1: -0.4; Tat export inh: -2.2; AddAB inh: 5.1; phage Ecoli inh: -1.8; E coli growth-2: 0.537*

How did O=C(NN=Cc1ccncc1)c1ccc(Cl)s1 do in these assays?
E coli growth-2: 0.663

What do the screens show for `Oc1ccc(CN2CCN(Cc3ccccc3)CC2)c2cccnc12`?
E coli growth-1: 2.9; Tat export inh: 7.1; AddAB inh: 3.2; phage Ecoli inh: 6.3; E coli growth-2: 0.687

What do the screens show for `Cc1cc(C(=O)NN=Cc2sc(N3CCOCC3)nc2-c2ccccc2)c(C)o1`?
E coli growth-2: 0.648

How did Nc1ncc(N=Nc2cc(C(=O)O)ccc2Cl)s1 do in these assays?
E coli growth-1: 10.5*; Tat export inh: -7.7; AddAB inh: 10.0; phage Ecoli inh: 6.0; E coli growth-2: 0.633

Results for CN1CCN(C(c2cccs2)c2nnnn2Cc2ccc(F)cc2)CC1 (centres undefined) ?
E coli growth-1: -1.7; Tat export inh: 1.5; AddAB inh: 0.7; phage Ecoli inh: 1.4; E coli growth-2: 0.446*

How did Cc1cn(C(C(=O)NCCCCCCCCCCC(=O)N2CCNCC2)C(C)O)nn1 (centres undefined) do in these assays?
E coli growth-2: 0.729

How did FC(F)(F)c1cccc(NC(=S)NC2CCCC2)c1 do in these assays?
E coli growth-1: 3.3; Tat export inh: 1.3; AddAB inh: 6.2; phage Ecoli inh: 8.3; E coli growth-2: 0.619

What do the screens show for `CCNC(=S)NNC(=O)c1ccccn1`?
E coli growth-1: -0.2; Tat export inh: -18.5; AddAB inh: 4.2; phage Ecoli inh: -0.7; E coli growth-2: 0.577

How did O=C(CSc1cccc[n+]1[O-])c1cc(Cl)ccc1Cl do in these assays?
E coli growth-1: -1.0; Tat export inh: 0.6; AddAB inh: 4.5; phage Ecoli inh: 0.4; E coli growth-2: 0.123*

Results for CC(C)CC(=O)Nc1ccccc1N1CCN(C(=O)c2ccccc2)CC1 ?
E coli growth-1: -1.3; Tat export inh: -6.5; AddAB inh: -2.7; phage Ecoli inh: -0.4; E coli growth-2: 0.744

Results for CCn1cc(C(=O)NCC(C)C)c(=O)c2cc(F)c(N3CCN(C(=O)c4ccco4)CC3)cc21 ?
E coli growth-1: 2.5; Tat export inh: 6.8; AddAB inh: 3.6; phage Ecoli inh: 1.8; E coli growth-2: 0.575
